For eight compounds, growth inhibition results are on record in PubChem BioAssay (NCI).

The experiment in a line: NCI Yeast Anticancer Drug Screen. Data for the wt1 strain (AID 149).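 Further: 0% = growth of vehicle-treated wt1 cultures.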 The following applies: S. cerevisiae wt1 strain (SPY 50644) growth inhibition, active compounds read high. How it is done:
Growth inhibition of yeast strains with defined genetic alterations is measured as a screen for potential anti-cancer activity. Selected strains with alterations in DNA damage repair or cell cycle control were exposed to compounds and growth inhibition was measured relative to vehicle treated controls. The strain used in this assay is wt1

Compounds without any hit were thinned out: in the full panel of roughly 79,000, 15% have a hit. A number with no mark means an inactive call. Calls of active or inactive are those of the source. No stated cut-off is given here; in the data, active means growth inhibition above about 70%; inactive means the rest.

Regarding `Cc1ccc(NN(NC(=O)OC(C)C)C(=O)OC(C)C)cc1`, the growth inhibition by setting is: (at 1.2 µM) 2%; (at 3.7 µM) 7%; (at 11.0 µM) 4%; (at 33.0 µM) 7%; (at 100.0 µM) 11%.
Regarding `O=C1C2C(C(=O)N1c1ccc(OCc3ccccc3)cc1)C1c3ccccc3C2C2CCCCN21` (stereo not given), the growth inhibition was -6% (at 1.2 µM); -7% (at 3.7 µM); -10% (at 11.0 µM); -10% (at 33.0 µM); 75% (active) (at 100.0 µM).
As for `COc1cc(CC2CC(c3ccc4c(c3)OCO4)OC2=O)cc(OC)c1OC` (stereo not given), the growth inhibition was -2% (at 1.2 µM); -3% (at 3.7 µM); -4% (at 11.0 µM); -3% (at 33.0 µM); 0% (at 100.0 µM).
Turning to `CSC(=S)N/N=C(\C)c1cccc(C)n1`, the growth inhibition by setting is: (at 1.2 µM) -4%; (at 3.7 µM) -7%; (at 11.0 µM) -4%; (at 33.0 µM) 19%; (at 100.0 µM) 99% (active).
For the compound `NCCNc1ccc(NCCN)c2c1C(=O)c1c(O)ccc(O)c1C2=O`, the growth inhibition runs as follows: (at 1.2 µM) 0%; (at 3.7 µM) 9%; (at 11.0 µM) 7%; (at 33.0 µM) 82% (active); (at 100.0 µM) 76% (active).
Taken in the same sequence, the figures for `COC(=O)C1=C(C)NC(C)=C(C(=O)OCCCN2CCC(c3ccccc3)(c3ccccc3)CC2)C1c1cccc([N+](=O)[O-])c1` (stereo not given) were -3%, -5%, 69%, 98% (active) and 94% (active).
`CCc1ncnc2cc(OCC3CO3)c(OC)cc12` (stereo not given): the growth inhibition runs as follows: (at 1.2 µM) -9%; (at 3.7 µM) 8%; (at 11.0 µM) 3%; (at 33.0 µM) 6%; (at 100.0 µM) 20%.
For the compound `NC1=NS(=O)(=O)N=C(N)C1=Cc1ccc([N+](=O)[O-])o1`, the growth inhibition is -20% (at 1.2 µM); -11% (at 3.7 µM); -6% (at 11.0 µM); -18% (at 33.0 µM); 98% (active) (at 100.0 µM).
